# Measured values published in the supplement of paper PMC8728848.
# This is one part of a sample in which the strongest signals are shown more often than they occur.
# Legend:
# Test in all cases: glycan array binding signal (z-score within array); higher = stronger binding
# Gal(a1-3)Gal(b1-4)Glc = conditions: glycan notation: IUPAC condensed, linker removed
# Summary of the method: (§1)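 Negative Z-scores can be read as non-binding. The Z-score is calculated within each array and then averaged across arrays of one protein sequence at different concentrations or buffers and across linkers. Arrays, 3228 in all, were curated from the Consortium for Functional Glycomics database and kept only where the protein sequence was available.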
# [1] = test system: Gal(a1-3)Gal(b1-4)GlcNAc(b1-3)GalNAc; conditions: glycan notation: IUPAC condensed, linker removed
# Summary of the method: as §1
# Gal(a1-3)Gal(b1-4)GlcNAc = conditions: glycan notation: IUPAC condensed, linker removed
# Summary of the method: as §1
# Gal(a1-3)Gal = conditions: glycan notation: IUPAC condensed, linker removed
# Summary of the method: as §1
# Gal(a1-3)GalNAc = conditions: glycan notation: IUPAC condensed, linker removed
# Summary of the method: as §1
# [2] = test system: Gal(a1-4)Gal(b1-4)GlcNAc(b1-3)Gal(b1-4)Glc; conditions: glycan notation: IUPAC condensed, linker removed
# Summary of the method: as §1
# [3] = test system: Gal(a1-3)[Gal(a1-4)]Gal(b1-4)GlcNAc; conditions: glycan notation: IUPAC condensed, linker removed
# Summary of the method: as §1
# Gal(a1-4)Gal(b1-4)Gal = conditions: glycan notation: IUPAC condensed, linker removed
# Summary of the method: as §1
# [4] = test system: Gal(a1-3)Gal(b1-4)[Fuc(a1-3)]GlcNAc(b1-2)Man(a1-3)[Gal(a1-3)Gal(b1-4)[Fuc(a1-3)]GlcNAc(b1-2)Man(a1-6)]Man(b1-4)GlcNAc(b1-4)GlcNAc; conditions: glycan notation: IUPAC condensed, linker removed; mutation: R125K
# Summary of the method: as §1
# [5] = test system: Gal(a1-3)Gal(b1-4)[Fuc(a1-3)]GlcNAc; conditions: glycan notation: IUPAC condensed, linker removed; mutation: R125K
# Summary of the method: as §1
# Chain of PILRb (Mus musculus), Q2YSF2 (Q2YSF2 entry or part of it): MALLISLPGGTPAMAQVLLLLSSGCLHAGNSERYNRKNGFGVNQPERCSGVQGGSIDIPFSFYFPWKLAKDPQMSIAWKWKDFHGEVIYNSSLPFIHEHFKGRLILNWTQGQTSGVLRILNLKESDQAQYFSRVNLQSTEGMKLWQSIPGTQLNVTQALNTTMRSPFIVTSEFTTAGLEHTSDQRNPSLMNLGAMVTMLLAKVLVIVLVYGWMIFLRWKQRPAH
# Chain of CHT (Homo sapiens) (chain, as listed by the source): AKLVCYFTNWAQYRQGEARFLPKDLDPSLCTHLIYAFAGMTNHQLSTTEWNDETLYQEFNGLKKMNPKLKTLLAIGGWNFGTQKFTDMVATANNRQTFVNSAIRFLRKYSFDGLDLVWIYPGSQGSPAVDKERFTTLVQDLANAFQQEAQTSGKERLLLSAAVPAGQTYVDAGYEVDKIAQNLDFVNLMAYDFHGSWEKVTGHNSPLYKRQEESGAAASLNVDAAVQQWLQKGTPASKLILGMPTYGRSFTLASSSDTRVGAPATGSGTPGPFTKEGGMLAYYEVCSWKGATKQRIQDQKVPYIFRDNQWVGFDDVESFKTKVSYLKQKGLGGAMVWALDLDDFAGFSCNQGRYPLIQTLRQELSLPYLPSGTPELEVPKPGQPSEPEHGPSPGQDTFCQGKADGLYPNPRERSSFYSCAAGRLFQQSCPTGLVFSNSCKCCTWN
# Chain of C3b (Homo sapiens), P01024 (P01024 23-667): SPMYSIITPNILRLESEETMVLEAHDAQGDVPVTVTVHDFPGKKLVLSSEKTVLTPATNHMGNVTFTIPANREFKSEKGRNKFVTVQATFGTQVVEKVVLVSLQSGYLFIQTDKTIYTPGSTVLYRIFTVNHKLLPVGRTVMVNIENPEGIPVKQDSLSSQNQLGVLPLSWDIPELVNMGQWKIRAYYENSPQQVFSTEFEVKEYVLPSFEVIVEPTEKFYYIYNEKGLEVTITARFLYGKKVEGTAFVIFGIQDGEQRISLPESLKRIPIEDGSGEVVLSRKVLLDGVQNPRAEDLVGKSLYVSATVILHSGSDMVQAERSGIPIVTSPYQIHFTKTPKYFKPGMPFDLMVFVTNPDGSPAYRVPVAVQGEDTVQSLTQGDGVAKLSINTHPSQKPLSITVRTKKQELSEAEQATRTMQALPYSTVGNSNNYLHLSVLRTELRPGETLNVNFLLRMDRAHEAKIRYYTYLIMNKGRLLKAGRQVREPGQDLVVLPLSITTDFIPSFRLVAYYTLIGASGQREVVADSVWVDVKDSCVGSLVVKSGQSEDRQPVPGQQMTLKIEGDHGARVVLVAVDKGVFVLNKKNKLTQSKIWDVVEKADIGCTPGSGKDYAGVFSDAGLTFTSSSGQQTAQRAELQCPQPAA
# Chain of Aggrecan (Rattus norvegicus), NP_071526 (chain, as listed by the source): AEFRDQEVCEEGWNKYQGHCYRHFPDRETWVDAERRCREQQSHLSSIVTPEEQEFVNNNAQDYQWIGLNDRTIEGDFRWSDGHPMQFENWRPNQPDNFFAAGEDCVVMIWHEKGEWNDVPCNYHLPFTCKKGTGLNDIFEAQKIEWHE
# Chain of wLAT-1A (Homo sapiens), Q01650 (Q01650 whole entry): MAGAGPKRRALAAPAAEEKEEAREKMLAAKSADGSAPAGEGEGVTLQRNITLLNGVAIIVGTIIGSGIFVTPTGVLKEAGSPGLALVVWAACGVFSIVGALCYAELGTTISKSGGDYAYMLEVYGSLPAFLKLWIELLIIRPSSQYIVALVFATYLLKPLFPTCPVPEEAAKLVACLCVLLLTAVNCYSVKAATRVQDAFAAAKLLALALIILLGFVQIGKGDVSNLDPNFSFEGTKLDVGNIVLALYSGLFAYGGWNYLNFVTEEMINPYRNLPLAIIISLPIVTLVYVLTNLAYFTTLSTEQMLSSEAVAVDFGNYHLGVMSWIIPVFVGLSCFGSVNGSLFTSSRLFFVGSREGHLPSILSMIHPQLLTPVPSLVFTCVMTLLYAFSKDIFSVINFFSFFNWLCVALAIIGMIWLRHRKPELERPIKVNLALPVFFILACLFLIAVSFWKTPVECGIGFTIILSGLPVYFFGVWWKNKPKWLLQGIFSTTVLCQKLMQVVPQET
# Chain of 6RG (Lolium perenne) (chain, as listed by the source): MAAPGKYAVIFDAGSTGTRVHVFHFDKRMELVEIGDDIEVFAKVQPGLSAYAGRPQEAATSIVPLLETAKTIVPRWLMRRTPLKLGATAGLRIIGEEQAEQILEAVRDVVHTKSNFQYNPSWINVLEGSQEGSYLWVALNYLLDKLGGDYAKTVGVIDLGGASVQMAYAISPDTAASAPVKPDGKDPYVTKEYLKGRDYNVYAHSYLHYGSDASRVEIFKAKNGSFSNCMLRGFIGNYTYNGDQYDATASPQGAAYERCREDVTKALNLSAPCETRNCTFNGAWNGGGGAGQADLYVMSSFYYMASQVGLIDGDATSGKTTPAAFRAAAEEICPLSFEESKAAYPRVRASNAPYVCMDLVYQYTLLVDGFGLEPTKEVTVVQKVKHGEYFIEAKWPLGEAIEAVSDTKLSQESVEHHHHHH
# Chain of Avaren (Actinomycete K97) (chain, as listed by the source): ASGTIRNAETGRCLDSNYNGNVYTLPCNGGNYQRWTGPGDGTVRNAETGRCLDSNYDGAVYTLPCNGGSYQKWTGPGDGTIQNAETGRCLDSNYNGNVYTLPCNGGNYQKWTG
# Chain of 6RG (Lolium perenne), B9U140 (B9U140 entry or part of it): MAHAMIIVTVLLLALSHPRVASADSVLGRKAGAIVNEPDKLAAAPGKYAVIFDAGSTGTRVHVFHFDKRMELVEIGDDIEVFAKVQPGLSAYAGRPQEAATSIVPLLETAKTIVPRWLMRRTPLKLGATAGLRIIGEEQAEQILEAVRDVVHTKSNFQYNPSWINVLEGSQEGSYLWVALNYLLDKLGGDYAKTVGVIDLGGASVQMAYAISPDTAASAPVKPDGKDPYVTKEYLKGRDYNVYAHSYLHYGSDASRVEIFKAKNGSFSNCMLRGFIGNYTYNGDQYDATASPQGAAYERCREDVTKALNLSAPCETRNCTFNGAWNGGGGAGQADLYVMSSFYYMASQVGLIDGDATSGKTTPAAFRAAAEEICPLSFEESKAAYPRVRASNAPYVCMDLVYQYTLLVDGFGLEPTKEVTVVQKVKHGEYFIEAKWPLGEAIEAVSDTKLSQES
# Chain of PILRa (Mus musculus), Q2YSF3 (Q2YSF3 entry or part of it): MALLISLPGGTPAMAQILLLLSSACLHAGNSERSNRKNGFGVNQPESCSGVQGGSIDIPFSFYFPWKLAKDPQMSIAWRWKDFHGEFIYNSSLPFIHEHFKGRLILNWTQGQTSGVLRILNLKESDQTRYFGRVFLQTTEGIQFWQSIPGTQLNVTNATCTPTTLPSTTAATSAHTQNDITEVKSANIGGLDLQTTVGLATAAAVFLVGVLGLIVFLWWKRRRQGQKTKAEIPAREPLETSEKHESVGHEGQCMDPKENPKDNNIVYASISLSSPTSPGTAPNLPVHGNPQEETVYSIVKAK
substance,measurement,setting,value
"PILRa (Mus musculus), Q2YSF3",glycan array binding signal (z-score),Gal(a1-3)Gal(b1-4)Glc,0.145
"PILRb (Mus musculus), Q2YSF2",glycan array binding signal (z-score),[1],-0.089
same,glycan array binding signal (z-score),Gal(a1-3)Gal(b1-4)GlcNAc,-0.363
same,glycan array binding signal (z-score),Gal(a1-3)Gal,2.68
Avaren (Actinomycete K97),glycan array binding signal (z-score),Gal(a1-3)Gal(b1-4)Glc,0.305
"C3b (Homo sapiens), P01024",glycan array binding signal (z-score),Gal(a1-3)Gal(b1-4)Glc,1.67
same,glycan array binding signal (z-score),Gal(a1-3)Gal,2.77
"6RG (Lolium perenne), B9U140",glycan array binding signal (z-score),Gal(a1-3)Gal(b1-4)Glc,-0.272
"wLAT-1A (Homo sapiens), Q01650",glycan array binding signal (z-score),Gal(a1-3)GalNAc,0.501
"Aggrecan (Rattus norvegicus), NP_071526",glycan array binding signal (z-score),[2],-0.204
CHT (Homo sapiens),glycan array binding signal (z-score),"[3]; mutation: D138V, E140I",-0.162
same,glycan array binding signal (z-score),"Gal(a1-4)Gal(b1-4)Gal; mutation: D138V, E140I",-0.141
"Siglec-8 (Homo sapiens), Q9NYZ4",glycan array binding signal (z-score),[4],1.51
same,glycan array binding signal (z-score),[5],-0.444
same,glycan array binding signal (z-score),[3],-0.14
6RG (Lolium perenne),glycan array binding signal (z-score),Gal(a1-4)Gal(b1-4)Gal,6.25
